In publication PMC11062922 (Nature Chemical Biology, 2023):
Read-outs that look alike come from different tables or passages of the source.

How the values were obtained:
Set-up in all cases: species or system human, MV4-11 + K-562 + COLO205 + SK-N-BE2 + OVCAR-8
NEK2 = settings: read-out: apparent Kd; compound concentrations:100 nM and 1000 nM (sheet 'Samples'); n = 1
PKMYT1 = settings: read-out: apparent Kd; compound concentrations:100 nM and 1000 nM (sheet 'Samples'); n = 1
NCL = settings: read-out: apparent Kd; compound concentrations: 100 nM and 1000 nM (sheet 'Samples'), CATDS: 1.71627638164802E-2; n = 1
PKM = settings: read-out: apparent Kd, compound concentrations: 100 nM and 1000 nM (sheet 'Samples'), n = 1
SLC25A6;SLC25A4 = settings: read-out: apparent Kd, n = 1
CIT = settings: read-out: apparent Kd; compound concentrations:100 nM and 1000 nM (sheet 'Samples'); n = 1
CSNK1G3 = settings: read-out: apparent Kd; compound concentrations:100 nM and 1000 nM (sheet 'Samples'); n = 1
DHCR24 = settings: read-out: apparent Kd, n = 1
DCK = settings: read-out: apparent Kd, n = 1
PRKCI = settings: read-out: apparent Kd, n = 1
TUBB6 = settings: read-out: apparent Kd, n = 1
ARAF = settings: read-out: apparent Kd, compound concentrations: 100 nM and 1000 nM (sheet 'Samples'), n = 1
CDK10 = settings: read-out: apparent Kd, n = 1
CDK12 = settings: read-out: apparent Kd; compound concentrations:100 nM and 1000 nM (sheet 'Samples'); n = 1
CDK13 = settings: read-out: apparent Kd, n = 1
IRAK1 = settings: read-out: apparent Kd, n = 1
PI4KA = settings: read-out: apparent Kd; compound concentrations:100 nM and 1000 nM (sheet 'Samples'); n = 1
EPHA7 = settings: read-out: apparent Kd; compound concentrations:100 nM and 1000 nM (sheet 'Samples'); n = 1
CAMK2D = settings: read-out: apparent Kd, n = 1
PSMC3 = settings: read-out: apparent Kd, n = 1
[1] = compound concentrations:100 nM and 1000 nM (sheet 'Samples')

CCN(CC)CCOc1ccc(Nc2ncc3cc(-c4c(Cl)cccc4Cl)c(=O)n(C)c3n2)cc1 [SB-601273]
potency estimated from few doses (NEK2): 1780 nM
potency estimated from few doses (PKMYT1): 1030 nM

Cl.Cl.Cl.c1ccc(Oc2ccc(Nc3ccnc4cc(-c5ccc(CN6CCNCC6)o5)ccc34)cc2)nc1.c1ccc(Oc2ccc(Nc3ccnc4cc(-c5ccc(CN6CCNCC6)o5)ccc34)cc2)nc1 [GW567142A]
potency estimated from few doses (NCL): 1970 nM

CN1CCN(Cc2ccc(-c3ccc4c(Nc5ccc(Oc6ccccn6)cc5)ccnc4c3)o2)CC1 [GW567140X]
potency estimated from few doses (PKM; CATDS: 3.4326075880393901E-2): 1520 nM

O=S(=O)(c1ccc(-c2ccnc3[nH]ccc23)cc1)N1CCCC1 [GSK846226A]
potency estimated from few doses (SLC25A6;SLC25A4; [1]): 2020 nM

CC(=O)c1c(-c2ccncc2)[nH]c(-c2ccncc2)c1C [GW493036X]
potency estimated from few doses (CIT): 173 nM
potency estimated from few doses (CSNK1G3): 842 nM
potency estimated from few doses (DHCR24; [1]): 1240 nM

O=S(=O)(CCOCc1ccc(-c2ccc3ncnc(Nc4ccc(OCc5cccc(F)c5)c(Cl)c4)c3c2)o1)c1ccccc1 [GW615311X]
potency estimated from few doses (DCK; compound concentrations: 100 nM and 1000 nM (sheet 'Samples'), CATDS: 2.31641141582303E-2): 2110 nM
potency estimated from few doses (PRKCI; compound concentrations: 100 nM and 1000 nM (sheet 'Samples'), CATDS: 2.29472037028754E-2): 2160 nM
potency estimated from few doses (TUBB6; compound concentrations: 100 nM and 1000 nM (sheet 'Samples'), CATDS: 2.6696132806602001E-2): 1500 nM

CC(=O)N1CCN(c2ccc(Nc3nccc(-c4sc(C(C)C)nc4-c4cccc(NS(=O)(=O)c5ccccc5)c4)n3)cn2)CC1 [GSK1645872A]
potency estimated from few doses (ARAF; CATDS: 2.3399978491415799E-2): 1560 nM

CNc1nccc(-c2c(-c3ccc(F)cc3)ncn2C2CCN(C)CC2)n1 [SB-222903]
potency estimated from few doses (CIT): 670 nM

CN1CCN(Cc2ccc(NC(=O)Nc3ccc(N(C)c4ccnc(Nc5ccc(CS(C)(=O)=O)cc5)n4)cc3)cc2)CC1.Cl [GW827654A]
potency estimated from few doses (CDK10; compound concentrations: 100 nM and 1000 nM (sheet 'Samples'), CATDS: 3.5844771224848297E-2): 1570 nM

N#Cc1cccc(Nc2nccc(-c3cnn4ncccc34)n2)c1 [GW778894X]
potency estimated from few doses (CDK10; [1]): 405 nM
potency estimated from few doses (CDK12): 541 nM
potency estimated from few doses (CDK13; [1]): 1160 nM
potency estimated from few doses (IRAK1; [1]): 896 nM

CNC(=O)c1ccccc1Nc1nc(Nc2cccc(CS(C)(=O)=O)c2)ncc1C.O=CO [GSK1520489A]
potency estimated from few doses (IRAK1; compound concentrations: 100 nM and 1000 nM (sheet 'Samples'), CATDS: 1.0270392688251299E-2): 1150 nM

CC(C)c1nc(-c2cccc(NS(=O)(=O)c3c(F)cccc3F)c2F)c(-c2ccnc(Nc3ccc(N4CCOCC4)nc3)n2)s1 [GSK2008607A]
potency estimated from few doses (ARAF; CATDS: 1.81049419419274E-2): 2030 nM

Nc1nc(N)c2nc(-c3ccccc3)[nH]c2n1 [SKF-12778]
potency estimated from few doses (CSNK1G3): 1180 nM
potency estimated from few doses (DCK; [1]): 1720 nM
potency estimated from few doses (PI4KA): 1400 nM
potency estimated from few doses (TUBB6; [1]): 1770 nM

COc1cccc(C2=C(c3cn(C)c4c(C)cccc34)C(=O)NC2=O)c1 [RO3301012-000]
potency estimated from few doses (SLC25A6;SLC25A4; compound concentrations: 100 nM and 1000 nM (sheet 'Samples'), CATDS: 9.9606855520270293E-2): 1850 nM

Nc1c(C(=O)c2ccccc2)cnn1-c1ccc(F)cc1 [RO1151246-000]
potency estimated from few doses (PRKCI; [1]): 2030 nM

Cc1[nH]nc2c1N=C(c1ccccc1Cl)c1cc([N+](=O)[O-])ccc1N2 [RO0274406-000]
potency estimated from few doses (PKM; CATDS: 7.8896221929170104E-2): 922 nM

Cc1ccc(-n2nc(C(C)(C)C)cc2NC(=O)Nc2ccc(OCCN3CCOCC3)cc2)cc1 [BIRB0876BS]
potency estimated from few doses (EPHA7): 1830 nM

Cl.Oc1ccc2ncnc(Nc3ccc(OCc4ccccc4)cc3)c2c1 [GI262866A]
potency estimated from few doses (CAMK2D; [1]): 388 nM

CCCCCNC(=O)[C@@H]1CCCN2C(=O)CC[C@H](NC(=O)[C@H](Cc3ccc(OP(=O)(O)O)cc3)NC(C)=O)C(=O)N12 [RO0324694-000]
potency estimated from few doses (PSMC3; [1]): 1910 nM

Cn1cc(C2=C(c3ccccc3[N+](=O)[O-])C(=O)NC2=O)c2ccccc21 [RO0317753-000]
potency estimated from few doses (CAMK2D; compound concentrations: 100 nM and 1000 nM (sheet 'Samples'), CATDS: 9.7402766920506798E-2): 597 nM

COc1ccc(Nc2nccc(N3CCC(NC(=O)Nc4cccc(OC)c4)C3)n2)cc1 (stereo not shown) [GSK1379742A]
potency estimated from few doses (DHCR24; compound concentrations: 100 nM and 1000 nM (sheet 'Samples'), CATDS: 0.157459675408709): 1060 nM

Fc1cccc(COc2ccc(Nc3ncncc3C#Cc3ccccc3)cc2Cl)c1 [GW651576X]
potency estimated from few doses (PSMC3; compound concentrations: 100 nM and 1000 nM (sheet 'Samples'), CATDS: 4.80880541633023E-2): 1950 nM

COc1cc(F)c(F)c(F)c1C(=O)c1cnc(NC2CCN(S(C)(=O)=O)CC2)nc1N [RO4600703-000]
potency estimated from few doses (CDK12): 2300 nM

COc1ccc(C2=C(Nc3cccc(O)c3)C(=O)NC2=O)cc1 [SB-390766]
potency estimated from few doses (PI4KA): 1330 nM

NC(=O)c1cccnc1COc1cc(-c2ccc(N3CCOCC3)nc2)cc2ncccc12 [BI01125081]
potency estimated from few doses (EPHA7): 1500 nM

COc1ccc(-c2nn3ncccc3c2-c2ccnc(Nc3ccc4c(c3)OCCO4)n2)cc1 [GW827106X]
potency estimated from few doses (CDK13; compound concentrations: 100 nM and 1000 nM (sheet 'Samples'), CATDS: 4.6663696277222499E-2): 1770 nM
